ChEMBL document CHEMBL1961873, “Compounds: GSK PKIS; Assays: Nanosyn kinase panel” (2012)

Columns and labels:
[1] = biological target: Protein kinase C gamma type (Homo sapiens) (UniProt P05129); settings: at 1 µM;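 note: each value is an averaged percent inhibition of the enzyme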
[2] = biological target: T1, Protein kinase C iota type (Homo sapiens) (UniProt P41743); settings: at 0.1 µM
T1 sequence (whole entry): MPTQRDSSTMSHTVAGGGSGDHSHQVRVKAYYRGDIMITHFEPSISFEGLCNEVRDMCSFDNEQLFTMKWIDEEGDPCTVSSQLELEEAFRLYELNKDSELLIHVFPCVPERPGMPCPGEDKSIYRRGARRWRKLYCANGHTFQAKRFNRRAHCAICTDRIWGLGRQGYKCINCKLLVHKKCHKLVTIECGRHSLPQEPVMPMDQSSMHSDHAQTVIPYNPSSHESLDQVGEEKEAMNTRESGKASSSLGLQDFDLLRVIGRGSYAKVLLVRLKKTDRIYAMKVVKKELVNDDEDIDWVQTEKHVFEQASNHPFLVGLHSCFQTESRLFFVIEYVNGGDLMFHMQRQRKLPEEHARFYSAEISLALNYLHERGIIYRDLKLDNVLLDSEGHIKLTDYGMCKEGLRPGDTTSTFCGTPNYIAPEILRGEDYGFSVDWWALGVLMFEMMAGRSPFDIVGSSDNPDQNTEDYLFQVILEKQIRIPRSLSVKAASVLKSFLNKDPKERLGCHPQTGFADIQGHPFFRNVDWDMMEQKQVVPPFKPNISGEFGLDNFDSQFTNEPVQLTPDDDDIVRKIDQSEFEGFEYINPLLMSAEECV

[3] = biological target: T1, Protein kinase C iota type (Homo sapiens); settings: at 1 µM
[4] = biological target: Protein kinase C theta type (Homo sapiens) (UniProt Q04759); settings: at 0.1 µM
Sequence of Protein kinase C theta type (Homo sapiens) (Q04759 whole entry, looked up): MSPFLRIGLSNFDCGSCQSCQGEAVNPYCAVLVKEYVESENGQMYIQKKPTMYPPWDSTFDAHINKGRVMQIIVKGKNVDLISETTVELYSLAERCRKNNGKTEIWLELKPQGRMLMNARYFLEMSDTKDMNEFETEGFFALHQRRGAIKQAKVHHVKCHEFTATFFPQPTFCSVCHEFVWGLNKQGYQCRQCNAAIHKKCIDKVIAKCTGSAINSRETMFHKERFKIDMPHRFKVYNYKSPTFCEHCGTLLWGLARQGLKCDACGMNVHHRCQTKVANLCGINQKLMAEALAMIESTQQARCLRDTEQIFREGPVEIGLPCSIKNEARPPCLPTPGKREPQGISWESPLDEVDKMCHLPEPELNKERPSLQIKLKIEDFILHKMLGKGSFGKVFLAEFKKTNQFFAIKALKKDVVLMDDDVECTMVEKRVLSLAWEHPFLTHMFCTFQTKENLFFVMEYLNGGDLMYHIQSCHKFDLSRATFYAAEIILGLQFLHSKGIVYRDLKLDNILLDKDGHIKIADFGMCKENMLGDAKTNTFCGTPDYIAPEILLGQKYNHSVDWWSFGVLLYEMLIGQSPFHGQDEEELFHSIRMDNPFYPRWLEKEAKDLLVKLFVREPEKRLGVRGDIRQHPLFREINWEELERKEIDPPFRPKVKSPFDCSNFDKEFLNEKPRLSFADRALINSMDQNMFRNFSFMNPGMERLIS

[5] = biological target: Protein kinase C theta type (Homo sapiens) (UniProt Q04759); settings: at 1 µM
[6] = biological target: Protein kinase C beta type (Homo sapiens) (UniProt P05771); settings: at 0.1 µM
Sequence of Protein kinase C beta type (Homo sapiens) (P05771 2-671 limits assumed): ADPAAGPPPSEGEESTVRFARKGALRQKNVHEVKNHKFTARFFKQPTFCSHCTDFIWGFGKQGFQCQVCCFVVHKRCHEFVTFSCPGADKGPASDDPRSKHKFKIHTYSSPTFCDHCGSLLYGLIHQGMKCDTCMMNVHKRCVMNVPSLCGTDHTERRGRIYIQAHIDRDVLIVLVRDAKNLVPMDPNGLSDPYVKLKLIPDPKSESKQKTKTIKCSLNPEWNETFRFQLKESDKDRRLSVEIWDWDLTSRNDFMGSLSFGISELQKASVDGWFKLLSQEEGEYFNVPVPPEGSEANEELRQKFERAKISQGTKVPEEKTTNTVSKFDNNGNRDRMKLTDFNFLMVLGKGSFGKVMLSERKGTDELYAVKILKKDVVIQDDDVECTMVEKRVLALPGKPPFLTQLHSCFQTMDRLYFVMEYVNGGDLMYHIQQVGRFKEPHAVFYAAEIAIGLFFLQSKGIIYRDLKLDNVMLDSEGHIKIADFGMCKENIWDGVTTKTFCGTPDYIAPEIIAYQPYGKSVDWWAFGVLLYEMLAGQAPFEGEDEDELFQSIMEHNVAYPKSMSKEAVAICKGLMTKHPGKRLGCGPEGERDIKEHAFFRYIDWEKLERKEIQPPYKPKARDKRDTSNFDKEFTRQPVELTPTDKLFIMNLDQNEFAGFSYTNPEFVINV

[7] = biological target: Protein kinase C beta type (Homo sapiens) (UniProt P05771); settings: at 1 µM
[8] = biological target: T2, Serine/threonine-protein kinase D1 (Homo sapiens) (UniProt Q15139); settings: at 0.1 µM
T2 sequence (whole entry): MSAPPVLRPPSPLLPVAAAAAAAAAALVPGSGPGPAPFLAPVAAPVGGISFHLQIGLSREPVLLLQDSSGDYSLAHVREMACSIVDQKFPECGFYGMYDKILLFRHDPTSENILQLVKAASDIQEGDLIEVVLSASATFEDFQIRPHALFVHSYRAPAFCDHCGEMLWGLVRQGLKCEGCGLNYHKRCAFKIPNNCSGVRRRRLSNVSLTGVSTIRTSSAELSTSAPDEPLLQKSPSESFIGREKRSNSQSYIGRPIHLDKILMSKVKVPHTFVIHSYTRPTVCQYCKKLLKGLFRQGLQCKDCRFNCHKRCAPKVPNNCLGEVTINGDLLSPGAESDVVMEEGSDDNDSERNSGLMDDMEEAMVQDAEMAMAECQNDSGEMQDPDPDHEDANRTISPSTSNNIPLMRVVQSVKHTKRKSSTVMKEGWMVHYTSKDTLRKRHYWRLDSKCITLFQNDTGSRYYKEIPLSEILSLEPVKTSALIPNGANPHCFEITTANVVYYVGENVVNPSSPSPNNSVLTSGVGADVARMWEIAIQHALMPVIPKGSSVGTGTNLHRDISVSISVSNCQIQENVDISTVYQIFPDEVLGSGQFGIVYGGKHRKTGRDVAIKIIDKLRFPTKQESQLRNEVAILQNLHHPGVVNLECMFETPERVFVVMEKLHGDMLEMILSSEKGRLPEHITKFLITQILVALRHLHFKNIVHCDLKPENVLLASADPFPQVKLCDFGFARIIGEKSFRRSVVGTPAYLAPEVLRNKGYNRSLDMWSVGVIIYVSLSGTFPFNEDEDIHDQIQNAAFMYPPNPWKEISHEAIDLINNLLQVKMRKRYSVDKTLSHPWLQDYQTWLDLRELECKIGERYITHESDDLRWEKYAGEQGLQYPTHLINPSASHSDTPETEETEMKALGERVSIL

[9] = biological target: T2, Serine/threonine-protein kinase D1 (Homo sapiens); settings: at 1 µM
[10] = biological target: T3, Serine/threonine-protein kinase D2 (Homo sapiens) (UniProt Q9BZL6); settings: at 0.1 µM
T3 sequence (whole entry): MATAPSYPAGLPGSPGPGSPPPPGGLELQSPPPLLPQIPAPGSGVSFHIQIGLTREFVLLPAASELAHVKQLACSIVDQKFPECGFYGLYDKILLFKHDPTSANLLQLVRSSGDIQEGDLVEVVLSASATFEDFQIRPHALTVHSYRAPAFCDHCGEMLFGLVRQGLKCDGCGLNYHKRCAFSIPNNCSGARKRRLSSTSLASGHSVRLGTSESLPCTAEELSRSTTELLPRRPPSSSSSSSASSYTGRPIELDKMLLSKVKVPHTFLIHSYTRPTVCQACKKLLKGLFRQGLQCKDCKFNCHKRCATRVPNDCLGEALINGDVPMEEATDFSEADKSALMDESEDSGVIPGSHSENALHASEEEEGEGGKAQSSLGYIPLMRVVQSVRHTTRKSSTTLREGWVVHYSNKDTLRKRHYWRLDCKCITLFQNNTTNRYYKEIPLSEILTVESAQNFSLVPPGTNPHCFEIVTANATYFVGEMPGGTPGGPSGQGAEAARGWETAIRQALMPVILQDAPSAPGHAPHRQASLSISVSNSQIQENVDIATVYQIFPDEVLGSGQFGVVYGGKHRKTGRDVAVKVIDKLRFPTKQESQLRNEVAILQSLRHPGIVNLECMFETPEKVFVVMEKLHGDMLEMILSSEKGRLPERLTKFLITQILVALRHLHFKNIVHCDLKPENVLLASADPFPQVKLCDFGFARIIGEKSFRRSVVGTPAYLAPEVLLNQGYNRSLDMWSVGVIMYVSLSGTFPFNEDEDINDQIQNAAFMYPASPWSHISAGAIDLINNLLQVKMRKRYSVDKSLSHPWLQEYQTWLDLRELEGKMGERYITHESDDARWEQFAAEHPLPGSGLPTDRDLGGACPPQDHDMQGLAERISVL

[11] = biological target: T3, Serine/threonine-protein kinase D2 (Homo sapiens); settings: at 1 µM
[12] = biological target: T4, Serine/threonine-protein kinase D3 (Homo sapiens) (UniProt O94806); settings: at 0.1 µM
T4 sequence (whole entry): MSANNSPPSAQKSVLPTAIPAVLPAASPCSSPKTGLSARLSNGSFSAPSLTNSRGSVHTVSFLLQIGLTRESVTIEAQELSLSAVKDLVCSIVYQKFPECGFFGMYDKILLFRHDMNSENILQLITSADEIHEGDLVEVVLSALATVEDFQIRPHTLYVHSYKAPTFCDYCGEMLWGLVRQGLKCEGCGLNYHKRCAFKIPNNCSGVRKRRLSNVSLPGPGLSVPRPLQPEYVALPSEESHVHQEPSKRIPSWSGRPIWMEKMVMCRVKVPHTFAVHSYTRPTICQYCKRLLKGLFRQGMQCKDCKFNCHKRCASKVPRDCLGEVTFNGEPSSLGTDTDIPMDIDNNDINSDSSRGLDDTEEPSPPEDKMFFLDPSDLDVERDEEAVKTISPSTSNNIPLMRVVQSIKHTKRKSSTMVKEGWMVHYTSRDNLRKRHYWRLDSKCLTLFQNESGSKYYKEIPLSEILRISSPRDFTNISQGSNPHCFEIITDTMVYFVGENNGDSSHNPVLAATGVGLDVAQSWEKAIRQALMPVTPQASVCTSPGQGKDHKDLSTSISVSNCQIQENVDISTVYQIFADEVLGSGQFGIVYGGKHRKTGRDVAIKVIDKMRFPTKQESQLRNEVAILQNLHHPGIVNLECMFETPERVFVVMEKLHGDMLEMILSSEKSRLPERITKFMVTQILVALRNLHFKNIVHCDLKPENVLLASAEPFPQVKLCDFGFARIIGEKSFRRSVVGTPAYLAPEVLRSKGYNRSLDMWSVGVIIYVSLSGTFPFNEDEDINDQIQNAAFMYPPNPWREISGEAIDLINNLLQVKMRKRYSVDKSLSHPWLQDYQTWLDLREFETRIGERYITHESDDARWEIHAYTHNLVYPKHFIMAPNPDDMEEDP

[13] = biological target: T4, Serine/threonine-protein kinase D3 (Homo sapiens); settings: at 1 µM
[14] = biological target: T5, cGMP-dependent protein kinase 1 (Homo sapiens) (UniProt Q13976); settings: at 0.1 µM
T5 sequence (whole entry): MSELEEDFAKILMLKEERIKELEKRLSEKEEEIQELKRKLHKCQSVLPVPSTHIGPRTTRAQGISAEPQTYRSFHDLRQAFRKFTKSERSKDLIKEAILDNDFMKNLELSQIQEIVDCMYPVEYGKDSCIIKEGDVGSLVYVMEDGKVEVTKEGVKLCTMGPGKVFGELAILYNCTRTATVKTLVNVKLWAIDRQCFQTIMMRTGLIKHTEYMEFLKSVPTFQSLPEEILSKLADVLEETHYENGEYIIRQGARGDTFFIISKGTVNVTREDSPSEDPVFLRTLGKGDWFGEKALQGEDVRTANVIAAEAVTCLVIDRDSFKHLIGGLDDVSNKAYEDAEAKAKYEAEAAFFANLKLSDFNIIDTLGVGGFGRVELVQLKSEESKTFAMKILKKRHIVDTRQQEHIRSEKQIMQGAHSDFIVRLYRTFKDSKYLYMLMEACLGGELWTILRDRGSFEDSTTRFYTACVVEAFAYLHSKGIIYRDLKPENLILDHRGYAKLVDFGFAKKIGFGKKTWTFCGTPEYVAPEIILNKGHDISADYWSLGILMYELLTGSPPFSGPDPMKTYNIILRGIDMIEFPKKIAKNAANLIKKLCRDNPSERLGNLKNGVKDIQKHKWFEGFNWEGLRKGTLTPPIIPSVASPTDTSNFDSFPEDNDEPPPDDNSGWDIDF

[15] = biological target: T5, cGMP-dependent protein kinase 1 (Homo sapiens); settings: at 1 µM
[16] = biological target: T6, cGMP-dependent protein kinase 2 (Homo sapiens) (UniProt Q13237); settings: at 0.1 µM
T6 sequence (whole entry): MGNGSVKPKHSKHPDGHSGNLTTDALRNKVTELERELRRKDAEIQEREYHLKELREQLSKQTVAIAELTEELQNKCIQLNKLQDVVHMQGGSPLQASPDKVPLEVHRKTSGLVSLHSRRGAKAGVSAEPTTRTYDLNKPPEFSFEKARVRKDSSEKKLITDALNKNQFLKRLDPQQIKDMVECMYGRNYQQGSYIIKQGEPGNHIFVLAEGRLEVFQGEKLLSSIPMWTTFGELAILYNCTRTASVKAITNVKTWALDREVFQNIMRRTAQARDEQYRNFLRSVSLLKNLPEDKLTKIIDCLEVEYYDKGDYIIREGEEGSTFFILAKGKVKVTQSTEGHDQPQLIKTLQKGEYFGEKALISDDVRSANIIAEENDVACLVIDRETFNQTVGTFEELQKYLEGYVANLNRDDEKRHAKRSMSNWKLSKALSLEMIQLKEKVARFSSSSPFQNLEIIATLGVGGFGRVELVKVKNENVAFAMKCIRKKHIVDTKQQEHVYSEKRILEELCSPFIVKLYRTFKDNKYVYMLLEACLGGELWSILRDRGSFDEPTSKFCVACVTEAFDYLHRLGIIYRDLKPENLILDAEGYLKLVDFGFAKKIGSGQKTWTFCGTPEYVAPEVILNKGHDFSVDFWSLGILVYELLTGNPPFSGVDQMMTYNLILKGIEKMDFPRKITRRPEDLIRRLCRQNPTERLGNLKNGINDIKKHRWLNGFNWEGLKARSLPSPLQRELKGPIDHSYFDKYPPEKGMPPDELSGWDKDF

[17] = biological target: T6, cGMP-dependent protein kinase 2 (Homo sapiens); settings: at 1 µM
[18] = biological target: T7, cAMP-dependent protein kinase catalytic subunit PRKX (Homo sapiens) (UniProt P51817); settings: at 0.1 µM
T7 sequence (whole entry): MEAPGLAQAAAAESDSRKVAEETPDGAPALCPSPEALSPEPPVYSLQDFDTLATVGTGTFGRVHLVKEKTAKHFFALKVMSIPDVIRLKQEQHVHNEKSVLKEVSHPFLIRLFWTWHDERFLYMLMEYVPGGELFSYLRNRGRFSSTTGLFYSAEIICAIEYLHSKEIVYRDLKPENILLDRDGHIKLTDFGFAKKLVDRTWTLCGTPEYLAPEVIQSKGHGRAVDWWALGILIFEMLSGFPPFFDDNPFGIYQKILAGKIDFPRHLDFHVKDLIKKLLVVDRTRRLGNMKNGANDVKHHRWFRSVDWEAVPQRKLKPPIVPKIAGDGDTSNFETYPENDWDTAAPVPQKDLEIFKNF

[19] = biological target: T7, cAMP-dependent protein kinase catalytic subunit PRKX (Homo sapiens); settings: at 1 µM
[20] = biological target: Rho-associated protein kinase 1 (Homo sapiens) (UniProt Q13464); settings: at 0.1 µM;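 note: values are mean percent inhibition of ROCK1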
Sequence of Rho-associated protein kinase 1 (Homo sapiens) (Q13464 2-1354 limits assumed): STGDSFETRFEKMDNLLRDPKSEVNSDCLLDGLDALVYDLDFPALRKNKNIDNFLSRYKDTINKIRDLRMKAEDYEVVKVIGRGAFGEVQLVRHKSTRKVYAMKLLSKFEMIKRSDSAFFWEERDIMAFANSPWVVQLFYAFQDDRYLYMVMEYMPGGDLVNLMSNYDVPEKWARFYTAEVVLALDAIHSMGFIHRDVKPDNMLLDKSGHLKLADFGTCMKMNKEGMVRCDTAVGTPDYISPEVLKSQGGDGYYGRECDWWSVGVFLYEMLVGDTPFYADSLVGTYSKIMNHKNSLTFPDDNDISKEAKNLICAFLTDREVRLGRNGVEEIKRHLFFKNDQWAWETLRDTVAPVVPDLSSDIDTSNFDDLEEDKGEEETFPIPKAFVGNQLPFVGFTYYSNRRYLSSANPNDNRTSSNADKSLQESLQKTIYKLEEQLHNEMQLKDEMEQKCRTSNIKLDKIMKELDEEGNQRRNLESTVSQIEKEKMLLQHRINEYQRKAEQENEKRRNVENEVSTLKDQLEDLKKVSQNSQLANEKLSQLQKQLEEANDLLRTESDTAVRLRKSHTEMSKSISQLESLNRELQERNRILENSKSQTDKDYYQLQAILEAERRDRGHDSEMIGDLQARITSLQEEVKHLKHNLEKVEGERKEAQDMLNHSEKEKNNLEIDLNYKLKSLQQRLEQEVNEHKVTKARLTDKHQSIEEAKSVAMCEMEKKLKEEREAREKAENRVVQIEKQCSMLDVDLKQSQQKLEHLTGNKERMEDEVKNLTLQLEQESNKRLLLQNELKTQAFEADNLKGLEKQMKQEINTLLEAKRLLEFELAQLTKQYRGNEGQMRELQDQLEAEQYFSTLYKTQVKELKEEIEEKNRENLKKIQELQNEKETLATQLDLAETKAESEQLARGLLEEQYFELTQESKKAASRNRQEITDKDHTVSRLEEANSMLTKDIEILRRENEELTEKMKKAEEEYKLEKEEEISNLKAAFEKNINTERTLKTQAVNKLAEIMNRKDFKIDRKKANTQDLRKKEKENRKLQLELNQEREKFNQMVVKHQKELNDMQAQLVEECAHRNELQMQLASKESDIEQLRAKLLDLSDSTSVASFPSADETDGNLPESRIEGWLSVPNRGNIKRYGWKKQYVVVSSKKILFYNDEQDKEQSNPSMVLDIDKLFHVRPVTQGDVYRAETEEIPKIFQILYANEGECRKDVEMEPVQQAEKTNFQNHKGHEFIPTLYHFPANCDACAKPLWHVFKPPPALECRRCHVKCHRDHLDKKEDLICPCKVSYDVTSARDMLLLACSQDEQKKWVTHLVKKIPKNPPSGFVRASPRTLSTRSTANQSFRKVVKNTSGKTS

SMILES	inhibition [1] [%]	inhibition [2] [%]	inhibition [3] [%]	inhibition [4] [%]	inhibition [5] [%]	inhibition [6] [%]	inhibition [7] [%]	inhibition [8] [%]	inhibition [9] [%]	inhibition [10] [%]	inhibition [11] [%]	inhibition [12] [%]	inhibition [13] [%]	inhibition [14] [%]	inhibition [15] [%]	inhibition [16] [%]	inhibition [17] [%]	inhibition [18] [%]	inhibition [19] [%]	inhibition [20] [%]
COc1cccc(-n2ncc3c(N/N=C/c4ccc(C)cc4)ncnc32)c1	-9.04	1.65	1.86	3.03	4.16	1.4	2.79	6.31	10.7	6.6	8.29	5.18	9.61	3.66	7.27	3.43	5.99	2.31	4.53	3.27
Cc1cc(O)cc(C)c1/C=C/c1cncc(C(=O)N(C)C)c1	4.07	0.51	1.32	0.96	0.78	0.19	3	1.61	2.79	-2.38	2.05	6.37	3	2.65	3.73	1.74	3.78	1.77	0.5	0.55
CCn1c(-c2nonc2N)nc2c(C#CC(C)(C)O)nc(OCCNC)cc21	8.19	0.89	1.21	15.7	61.1	1.53	10.8	4.31	12.9	4.9	7.32	4.82	9.81	9.59	44.8	39.3	70.9	21.5	65.9	3.08
COc1ccc2ncnc(Nc3ccc(OCc4ccccc4)cc3)c2c1	5.03	0.61	-0.95	1.21	1.19	0.9	1.9	3.89	3.35	0.24	2.88	0.89	2.6	0.77	1.95	0.94	2.5	1.23	1.9	-0.05
